Values without a mark were called inactive. Activity calls are given as the source filed them. Cut-off read from the data, not from the text of the source, unless noted: active = inhibition above about 33%; inactive = the rest.
What was measured:
[1] = StAR promoter reporter inhibitors, counter-screen for LRH-1 inverse agonist project, cell-based, luminescence, high throughput (AID 651611; in the data active = inhibition above about 28%); details: StAR promoter luciferase reporter counterscreen, at 3.6 µM, active compounds read high
[2] = biological target: Nuclear receptor subfamily 5 group A member 2 (Homo sapiens) (UniProt O00482); assay: NR5A2 activity suppression in reporter cells – cell-based, luminescence, confirmation (AID 651613; in the data active = inhibition above about 42%;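 note: HEK293T cells co-transfected with LRH-1 and StAR promoter luciferase reporter; 0% = vehicle wells and 100% = parental cells lacking receptor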); details: cell-based LRH-1 luciferase reporter, inverse agonism; at 3.6 µM; active compounds read high
[3] = biological target: Steroidogenic factor 1 (Homo sapiens) (UniProt Q13285); assay: inverse agonism at SF1 nuclear receptor – cell-based, luminescence, high throughput, counter-screen for LRH-1 inverse agonist project (AID 651614; in the data active = inhibition above about 44%;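 note: cells cotransfected with StAR promoter reporter and SF1 expression vector; 0% = vehicle on cells with receptor and 100% = vehicle on cells lacking receptor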); details: cell-based SF1 luciferase reporter, at 3.6 µM, active compounds read high
[4] = compounds suppressing VP16-driven luciferase signal – cell-based, luminescence, high throughput, counter-screen for LRH-1 inverse agonist project (AID 651615); details: Gal4-VP16 luciferase reporter cells, at 3.6 µM, active compounds read high

Steroidogenic factor 1 (Homo sapiens), sequence (Q13285 whole entry, looked up, the tested form may be a part): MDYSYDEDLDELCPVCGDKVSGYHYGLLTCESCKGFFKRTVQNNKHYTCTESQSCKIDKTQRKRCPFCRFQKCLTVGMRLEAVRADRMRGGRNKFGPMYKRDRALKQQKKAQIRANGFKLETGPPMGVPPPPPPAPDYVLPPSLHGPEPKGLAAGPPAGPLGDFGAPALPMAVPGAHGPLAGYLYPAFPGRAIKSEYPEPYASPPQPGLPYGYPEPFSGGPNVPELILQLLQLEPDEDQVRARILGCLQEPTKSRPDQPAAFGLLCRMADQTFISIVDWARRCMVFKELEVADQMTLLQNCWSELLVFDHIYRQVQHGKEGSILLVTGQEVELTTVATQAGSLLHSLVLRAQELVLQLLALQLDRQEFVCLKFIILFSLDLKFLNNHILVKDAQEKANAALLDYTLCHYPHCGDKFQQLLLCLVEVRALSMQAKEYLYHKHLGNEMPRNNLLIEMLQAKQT
Nuclear receptor subfamily 5 group A member 2 (Homo sapiens), sequence (O00482 whole entry, looked up): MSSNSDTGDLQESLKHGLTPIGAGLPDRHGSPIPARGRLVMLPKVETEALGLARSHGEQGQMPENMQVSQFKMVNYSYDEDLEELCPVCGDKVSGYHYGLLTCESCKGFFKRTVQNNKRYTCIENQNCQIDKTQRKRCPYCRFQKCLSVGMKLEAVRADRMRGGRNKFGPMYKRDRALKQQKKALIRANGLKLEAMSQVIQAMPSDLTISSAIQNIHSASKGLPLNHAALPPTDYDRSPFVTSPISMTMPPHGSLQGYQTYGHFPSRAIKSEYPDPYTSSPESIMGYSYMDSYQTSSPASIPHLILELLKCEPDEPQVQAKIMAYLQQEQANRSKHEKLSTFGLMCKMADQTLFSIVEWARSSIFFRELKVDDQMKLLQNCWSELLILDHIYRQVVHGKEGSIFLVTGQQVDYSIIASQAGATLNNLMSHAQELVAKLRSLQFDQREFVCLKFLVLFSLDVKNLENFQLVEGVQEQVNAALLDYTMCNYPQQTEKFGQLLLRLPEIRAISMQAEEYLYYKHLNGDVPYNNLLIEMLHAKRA

SMILES | inhibition [1] | inhibition [2] | inhibition [3] | inhibition [4]
C#CCN(C[C@@H]1[C@@H](OC(=O)NCc2ccc(OC)c(OC)c2)[C@@H](OC(=O)NCc2ccc(OC)c(OC)c2)Cn2c(=O)ccc(=O)n21)S(=O)(=O)c1ccc(C)cc1 | 16.6% | 40% | 35.7% | 10.2%
O=C1C=C(c2ccccc2)OC2(CCCC2)O1 | 19.8% | 67.3% (active) | 61.2% (active) | -4.15%
COc1ccc(/C=N/n2c(SC)nnc2-c2ccccc2)c(OC)c1OC | 53.5% (active) | 41.2% (active) | 54.4% (active) | -31.8%
Cc1ccc(/C=C/S(=O)(=O)NCC(=O)OCC(=O)Nc2c(F)cccc2F)cc1 | 26.3% | 52% (active) | 55.4% (active) | -18.4%
COc1cccc(COC(=O)C2CC(=O)N(Cc3ccco3)C2)c1OC (configuration not stated) | 12% | 30.3% | 31% | -7.19%
O=[N+]([O-])c1ccc(N2CCCC2)cc1NC1CC1 | 0.53% | 47.1% (active) | 47.3% (active) | -3.08%
Clc1ccccc1-c1nnc2sc(-c3ccncc3)nn12 | 15.3% | 52.6% (active) | 50.9% (active) | 3.81%
O=C(c1ccco1)N1CCCC(N2CCN(c3cccc(C(F)(F)F)c3)CC2)C1 (configuration not stated) | -1.93% | 51% (active) | 47.7% (active) | 11.1%
Cc1ccc(S(=O)(=O)Oc2ccccc2/C=N/NC(N)=S)cc1 | 42.5% (active) | 70.6% (active) | 66.8% (active) | 47.2% (active)
CC(=O)Nc1sc2c(c1-c1nc3ccccc3s1)CN(C(C)C)CC2 | 36.6% (active) | 66.4% (active) | 61.1% (active) | 80.7% (active)
Cn1cnnc1SCC(=O)Nc1ccc(N2CCOCC2)cc1 | 7.69% | 59.5% (active) | 34.5% | -9.61%
CCN(CC)S(=O)(=O)c1ccc(N2CCCC2)c(NC(=O)c2ccc([N+](=O)[O-])o2)c1 | 19.4% | 55.4% (active) | 56.6% (active) | 10.5%
COc1ccc(CC(=O)Nc2ccncc2Cl)cc1 | 7.9% | 57.3% (active) | 49.8% (active) | 43% (active)
O=C(Nc1cc(-c2nc3ncccc3o2)ccc1Cl)c1ccc([N+](=O)[O-])o1 | 15.3% | 52.2% (active) | 53.2% (active) | -25.6%
O=C(Nc1nc(-c2ccccn2)cs1)c1ccc([N+](=O)[O-])o1 | 32% (active) | 69.5% (active) | 77.7% (active) | 16.4%
CN1C=C/C(=C\c2cc[n+](C)c3ccccc23)c2ccccc21 | 28.6% (active) | 108% (active) | 46.8% (active) | 81.4% (active)
COc1cc(-c2nc(C(=O)NCC3CCCO3)cc3c2[nH]c2ccccc23)cc(OC)c1OC (configuration not stated) | 62.5% (active) | 49.6% (active) | 39.1% | 2.55%
O=C(COc1ccc2c3c(c(=O)oc2c1)CCCC3)NCCN1CCOCC1 | 0.51% | 41.4% (active) | 23.5% | -1.02%
Cc1cc(C)c2nc(NC(=O)c3ccc([N+](=O)[O-])o3)sc2c1 | -2.6% | 50.8% (active) | 53.7% (active) | -14.5%
Cc1ccc(/C=C2\SC(=S)N(c3c(C)n(C)n(-c4ccccc4)c3=O)C2=O)cc1 | 9.85% | 55.7% (active) | 45.5% (active) | -2.06%
CCn1c(=S)sc2c(=O)n(CC(=O)Nc3ccc(OC)c(Cl)c3)c(C)nc21 | 6% | 33.4% | 24.9% | 4.75%
O=C(CCl)Nc1ccc(S(=O)(=O)NC2=NCCCCC2)cc1 | 41.5% (active) | 62% (active) | 61% (active) | 17.7%
COc1cc(F)c(C2=CC(=O)CC(C)(C)C2)cc1F | -6.98% | 43.9% (active) | 34.5% | -13.9%
Cc1ccc(C)c(NC(=O)CSc2nnc(-c3n[nH]c4ccccc34)o2)c1 | 10.3% | 58.9% (active) | 50.4% (active) | 5.08%
O=C(CCl)NCCCN(C(=O)C(Cl)Cl)c1ccc([N+](=O)[O-])cc1 | 16.7% | 59.2% (active) | 53.5% (active) | -8.07%
C#Cc1cc(N2CCN(C(=O)c3ccoc3)CC2)n2nc(-c3cccc(Cl)c3)cc2n1 | 49% (active) | 55.6% (active) | 62.4% (active) | 23.7%
O=C(CN1C(=O)NC2(CCOc3ccccc32)C1=O)Nc1cccc([N+](=O)[O-])c1 (configuration not stated) | 13.7% | 58.6% (active) | 53.6% (active) | -15.2%

SMILES | inhibition [1] | inhibition [2] | inhibition [3] | inhibition [4]
Cc1ccc2nc(-c3ccc(NS(C)(=O)=O)cc3)cc(-c3ccccc3)c2c1 | 8.04% | 51.1% (active) | 51.8% (active) | -2.14%
Cc1cc(Br)ccc1NC(=O)CN1C(=O)CCC1=O | 7.63% | 58.1% (active) | 72.2% (active) | 4.01%
CCOc1ccc(CCNC(=O)COC(=O)c2cccc(S(=O)(=O)N3CCCC3)c2)cc1OCC | -4.16% | 58.6% (active) | 54.1% (active) | 9.86%
Cc1cc(OCC(=O)N2CCC(O)CC2)c2c(C)cc(=O)oc2c1 | 5.07% | 44.8% (active) | 35.2% | -6.7%
C/C(=N\Nc1nc(C)c(C)s1)c1ccc([N+](=O)[O-])cc1 | -12.6% | 49.1% (active) | 47.8% (active) | -2.81%
c1ccc(C2=Nn3c(nnc3-c3n[nH]c4c3CCC4)SC2)cc1 | 47.6% (active) | 50.8% (active) | 40.7% | -147%
COc1ccccc1N1CCN(C(=O)C2c3ccccc3Oc3ccccc32)CC1 | 34.4% (active) | 26% | 33.4% | 39.4% (active)
Cc1nn(CC(=O)Nc2ccc(N3CCOCC3)cc2)c(C)c1Cl | -2.18% | 44.3% (active) | 29.8% | -1.64%
CCc1ccccc1NC(=O)CSc1nnc(Cn2nnc3ccccc32)n1C | 5.04% | 53% (active) | 48.2% (active) | -5.32%
CC(=O)c1ccc(NC(=S)Nc2cccc3cnccc23)cc1 | 3.88% | 5.22% | 4.69% | 7.24%
O=C(CCl)Nc1ccc2c(c1)OCO2 | 37.1% (active) | 60.3% (active) | 62.4% (active) | -14.7%
O=C1CCc2cc(OCCCCc3nnnn3C3CCCCC3)ccc2N1 | 12.9% | 54% (active) | 49.8% (active) | 9.24%
OC[C@@H]1CN(Cc2ccc(-c3ccccc3)cc2)C[C@H](n2cnc3c(NCc4ccco4)ncnc32)O1 | 22.7% | 63.7% (active) | 65% (active) | 33.6% (active)
O=[N+]([O-])c1ccc(-n2cnc3ccccc32)c([N+](=O)[O-])c1 | 17.6% | 54.7% (active) | 62.1% (active) | 9.79%
Cc1cc(=O)oc2c(C)c(OCC(=O)NC3CC(C)(C)NC(C)(C)C3)ccc12 | -1.6% | 48% (active) | 55% (active) | -11.2%
Cc1cccc2cc(C#N)c(SCC(=O)N3CC(=O)Nc4ccccc43)nc12 | 53.7% (active) | 23.3% | 38.1% | 38.5% (active)
CC(=O)c1ccc(OC(C)C(=O)OCC(=O)NCCc2ccccc2)cc1 (configuration not stated) | -2.97% | 47.1% (active) | 40.7% | 7.05%
CCOC(=O)c1ccc(N2CCN(C(=O)c3ccccc3)CC2)c(NC(=O)c2ccco2)c1 | 26.2% | 38.6% | 40.9% | -26.2%
Cc1nnc(SCC(=O)Nc2ccc(Br)cc2)n(N)c1=O | 6.5% | 44.3% (active) | 32.1% | -5.1%
COc1ccc(NC(=O)c2cc(-c3cc(F)ccc3OC)n[nH]2)cc1OC | 28.8% (active) | 43.6% (active) | 49.4% (active) | 52% (active)
COc1ccc(NC(=O)CSc2nc3nc(C)cc(C)c3c(=O)[nH]2)cc1 | 3.79% | 43.6% (active) | 48.5% (active) | -2.26%
O=C(Nc1cccc2ncccc12)c1ccc([N+](=O)[O-])o1 | 16.2% | 69.9% (active) | 64.4% (active) | -17.5%
Cc1cc([N+](=O)[O-])ccc1NCc1ccc2ccccc2c1 | 1.75% | 43.1% (active) | 38.8% | 2.64%
NC(=O)c1oc2ccccc2c1NC(=O)c1ccc([N+](=O)[O-])o1 | 23.2% | 67.6% (active) | 69.1% (active) | -9.15%
Nc1ccccc1Nc1ccncc1[N+](=O)[O-] | 0.62% | 55.8% (active) | 63.3% (active) | -1.54%
CN1c2ccccc2C(C)(C)C12C=Nc1c(cc(N3CCOCC3)c3ccccc13)O2 (configuration not stated) | 9% | 19.1% | 21.1% | 4.98%

From PubChem BioAssay
